Experimental data taken from the supplement of paper PMC10849652.
About 7,900 targets were measured; listed, in parts, are those with a hit and a random draw of the rest. About 0.6% of all pairs of compound and target were hits. Values without a mark were called inactive.

How the values were obtained:
Test in all cases: log2 fold change, soluble protein after heating vs DMSO (PISA); higher = thermal stabilisation; K562 cells, 10 uM, 30 min; active = over 0.2 and 3.5 SD of the protein, either way, in both replicates (recomputed)
[1] = compound: C#Cc1cccc(Nc2ncnc3cc(OCCOC)c(OCCOC)cc23)c1 [erlotinib]
Procedure, shortened: (§1)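 Quantification of soluble protein used TMTpro 16plex LC-MS/MS, with channel sums equalised. Samples were the supernatant after 21,000xg for 90 min of pooled aliquots from K562 cells (2×10^6 cells/mL) treated with 10 μM compound for 30 min, heated for 3 min over 48°C-58°C, and extracted in PBS with 0.5% NP-40 at 4°C. Values, from duplicates, describe thermal stability against control samples on a log2 fold-change scale.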

[2] = compound: C/C(=N\NC(=O)C1=CC(=CC=C1)S(=O)(=O)N2CCOCC2)/C3=C(C=CC(=C3)Cl)O
Procedure, shortened: as §1

[3] = compound: C1=CC(=C(C=C1Cl)C2=NC3=NC=CN=C3C(=N2)NC4=CC=NC=C4)F
Procedure, shortened: as §1

[4] = compound: C1=CC(=CC=C1C2=NC3=C(N2)C=C(C=C3)C(=O)N)OC4=CC=C(C=C4)Cl
Procedure, shortened: as §1

[5] = compound: C1=CC2=C(C=CC(=C2)/C=C\3/C(=O)NC(=NCC4=CC=CS4)S3)N=C1
Procedure, shortened: as §1

[6] = compound: C1=CC2=NC=CN=C2C=C1/C=C/3\C(=O)NC(=O)S3
Procedure, shortened: as §1

[7] = compound: C1=CC=C(C=C1)C2=NC(=C(N2)C3=CC=NC=C3)C4=CC(=C(C=C4)Cl)O
Procedure, shortened: as §1

[8] = compound: C1=CC=C2C(=C1)C3=NNC4=CC=CC(=C43)C2=O
Procedure, shortened: as §1

[9] = compound: C1CCN(C1)C(=O)NC2=CC=CC(=C2)NC3=NC=C(C(=N3)NCCC4=CN=CN4)Br
Procedure, shortened: as §1

[10] = compound: C1CN(CCC1(CC2=CC=C(C=C2)Cl)N)C3=NC=NC4=C3C=CN4
Procedure, shortened: as §1

[11] = compound: C1COCCN1CCN2C3=CC=CC=C3N=C2NC(=O)C4=CC(=CC=C4)[N+](=O)[O-] [IRAK-1-4 Inhibitor I]
Procedure, shortened: as §1

[12] = compound: C=CC(=O)N1CCC[C@@H](n2nc(-c3ccc(Oc4ccccc4)cc3)c3c(N)ncnc32)C1 [ibrutinib]
Procedure, shortened: as §1

[13] = compound: CC(=O)c1cnc2ccc(-c3cc(Cl)c(O)c(Cl)c3)nc2c1N[C@H]1CC[C@H](CN(C)C)CC1
Procedure, shortened: as §1

[14] = compound: CC(C)(C)Cn1c(N)nc2ccc(-c3[nH]c(C(C)(C)C)nc3-c3ccc(F)cc3)nc21 [ralimetinib]
Procedure, shortened: as §1

[15] = compound: CC(C)(O)CC(=O)NCCn1ccc2ncnc(Nc3ccc(Oc4cccc(C(F)(F)F)c4)c(Cl)c3)c21
Procedure, shortened: as §1

[16] = compound: CC(C)C1=C2N=C(C=C(N2N=C1)NCC3=CC=CC=C3)NCCCCCCN
Procedure, shortened: as §1

[17] = compound: CC(C)C[C@@H](C=O)NC(=O)[C@H](CC(C)C)NC(=O)[C@H](CC(C)C)NC(=O)OCc1ccccc1
Procedure, shortened: as §1

[18] = compound: CC(C)N(C[C@H]1O[C@@H](n2cnc3c(N)ncnc32)[C@H](O)[C@@H]1O)[C@H]1C[C@@H](CCc2nc3cc(C(C)(C)C)ccc3[nH]2)C1 [pinometostat]
Procedure, shortened: as §1

[19] = compound: CC1=C(C(CC(=O)N1)C2=CC=C(C=C2)C(F)(F)F)C(=O)NC3=C(C=C4C(=C3)C=NN4)F
Procedure, shortened: as §1

[20] = compound: CC1=C(C2=C(C=C1)C(=O)C3=CC=CC=C3N2CCCN)C
Procedure, shortened: as §1

Chain of UniProt O43865 (O43865 whole entry, looked up): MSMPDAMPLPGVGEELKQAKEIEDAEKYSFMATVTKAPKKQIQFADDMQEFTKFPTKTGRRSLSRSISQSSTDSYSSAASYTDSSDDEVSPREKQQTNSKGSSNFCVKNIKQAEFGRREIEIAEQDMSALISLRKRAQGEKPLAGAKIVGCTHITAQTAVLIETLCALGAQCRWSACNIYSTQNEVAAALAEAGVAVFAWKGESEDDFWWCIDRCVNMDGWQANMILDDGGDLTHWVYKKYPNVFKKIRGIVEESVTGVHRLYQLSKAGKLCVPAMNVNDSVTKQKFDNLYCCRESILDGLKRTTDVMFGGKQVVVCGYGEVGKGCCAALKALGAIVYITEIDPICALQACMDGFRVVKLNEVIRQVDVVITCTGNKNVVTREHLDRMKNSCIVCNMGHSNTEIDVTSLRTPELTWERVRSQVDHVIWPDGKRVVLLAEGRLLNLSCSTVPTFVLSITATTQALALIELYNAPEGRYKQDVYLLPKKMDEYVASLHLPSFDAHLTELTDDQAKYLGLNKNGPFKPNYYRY
Chain of UniProt P08243 (P08243 whole entry, looked up): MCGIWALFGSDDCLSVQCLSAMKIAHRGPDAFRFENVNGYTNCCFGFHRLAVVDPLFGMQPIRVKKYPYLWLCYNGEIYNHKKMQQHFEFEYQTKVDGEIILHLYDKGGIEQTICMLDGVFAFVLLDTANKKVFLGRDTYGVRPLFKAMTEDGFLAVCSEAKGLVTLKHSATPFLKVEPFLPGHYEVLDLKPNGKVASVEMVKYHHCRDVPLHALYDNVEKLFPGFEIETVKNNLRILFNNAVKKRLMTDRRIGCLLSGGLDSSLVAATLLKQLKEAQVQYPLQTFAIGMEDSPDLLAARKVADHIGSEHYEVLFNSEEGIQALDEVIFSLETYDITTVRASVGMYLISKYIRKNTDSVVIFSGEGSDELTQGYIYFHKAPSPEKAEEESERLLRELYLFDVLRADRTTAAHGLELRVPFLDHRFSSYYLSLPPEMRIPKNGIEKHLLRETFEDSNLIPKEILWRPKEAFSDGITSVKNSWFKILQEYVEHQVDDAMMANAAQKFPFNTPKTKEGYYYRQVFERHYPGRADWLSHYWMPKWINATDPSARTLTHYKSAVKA
Chain of UniProt O00763 (O00763 whole entry, looked up): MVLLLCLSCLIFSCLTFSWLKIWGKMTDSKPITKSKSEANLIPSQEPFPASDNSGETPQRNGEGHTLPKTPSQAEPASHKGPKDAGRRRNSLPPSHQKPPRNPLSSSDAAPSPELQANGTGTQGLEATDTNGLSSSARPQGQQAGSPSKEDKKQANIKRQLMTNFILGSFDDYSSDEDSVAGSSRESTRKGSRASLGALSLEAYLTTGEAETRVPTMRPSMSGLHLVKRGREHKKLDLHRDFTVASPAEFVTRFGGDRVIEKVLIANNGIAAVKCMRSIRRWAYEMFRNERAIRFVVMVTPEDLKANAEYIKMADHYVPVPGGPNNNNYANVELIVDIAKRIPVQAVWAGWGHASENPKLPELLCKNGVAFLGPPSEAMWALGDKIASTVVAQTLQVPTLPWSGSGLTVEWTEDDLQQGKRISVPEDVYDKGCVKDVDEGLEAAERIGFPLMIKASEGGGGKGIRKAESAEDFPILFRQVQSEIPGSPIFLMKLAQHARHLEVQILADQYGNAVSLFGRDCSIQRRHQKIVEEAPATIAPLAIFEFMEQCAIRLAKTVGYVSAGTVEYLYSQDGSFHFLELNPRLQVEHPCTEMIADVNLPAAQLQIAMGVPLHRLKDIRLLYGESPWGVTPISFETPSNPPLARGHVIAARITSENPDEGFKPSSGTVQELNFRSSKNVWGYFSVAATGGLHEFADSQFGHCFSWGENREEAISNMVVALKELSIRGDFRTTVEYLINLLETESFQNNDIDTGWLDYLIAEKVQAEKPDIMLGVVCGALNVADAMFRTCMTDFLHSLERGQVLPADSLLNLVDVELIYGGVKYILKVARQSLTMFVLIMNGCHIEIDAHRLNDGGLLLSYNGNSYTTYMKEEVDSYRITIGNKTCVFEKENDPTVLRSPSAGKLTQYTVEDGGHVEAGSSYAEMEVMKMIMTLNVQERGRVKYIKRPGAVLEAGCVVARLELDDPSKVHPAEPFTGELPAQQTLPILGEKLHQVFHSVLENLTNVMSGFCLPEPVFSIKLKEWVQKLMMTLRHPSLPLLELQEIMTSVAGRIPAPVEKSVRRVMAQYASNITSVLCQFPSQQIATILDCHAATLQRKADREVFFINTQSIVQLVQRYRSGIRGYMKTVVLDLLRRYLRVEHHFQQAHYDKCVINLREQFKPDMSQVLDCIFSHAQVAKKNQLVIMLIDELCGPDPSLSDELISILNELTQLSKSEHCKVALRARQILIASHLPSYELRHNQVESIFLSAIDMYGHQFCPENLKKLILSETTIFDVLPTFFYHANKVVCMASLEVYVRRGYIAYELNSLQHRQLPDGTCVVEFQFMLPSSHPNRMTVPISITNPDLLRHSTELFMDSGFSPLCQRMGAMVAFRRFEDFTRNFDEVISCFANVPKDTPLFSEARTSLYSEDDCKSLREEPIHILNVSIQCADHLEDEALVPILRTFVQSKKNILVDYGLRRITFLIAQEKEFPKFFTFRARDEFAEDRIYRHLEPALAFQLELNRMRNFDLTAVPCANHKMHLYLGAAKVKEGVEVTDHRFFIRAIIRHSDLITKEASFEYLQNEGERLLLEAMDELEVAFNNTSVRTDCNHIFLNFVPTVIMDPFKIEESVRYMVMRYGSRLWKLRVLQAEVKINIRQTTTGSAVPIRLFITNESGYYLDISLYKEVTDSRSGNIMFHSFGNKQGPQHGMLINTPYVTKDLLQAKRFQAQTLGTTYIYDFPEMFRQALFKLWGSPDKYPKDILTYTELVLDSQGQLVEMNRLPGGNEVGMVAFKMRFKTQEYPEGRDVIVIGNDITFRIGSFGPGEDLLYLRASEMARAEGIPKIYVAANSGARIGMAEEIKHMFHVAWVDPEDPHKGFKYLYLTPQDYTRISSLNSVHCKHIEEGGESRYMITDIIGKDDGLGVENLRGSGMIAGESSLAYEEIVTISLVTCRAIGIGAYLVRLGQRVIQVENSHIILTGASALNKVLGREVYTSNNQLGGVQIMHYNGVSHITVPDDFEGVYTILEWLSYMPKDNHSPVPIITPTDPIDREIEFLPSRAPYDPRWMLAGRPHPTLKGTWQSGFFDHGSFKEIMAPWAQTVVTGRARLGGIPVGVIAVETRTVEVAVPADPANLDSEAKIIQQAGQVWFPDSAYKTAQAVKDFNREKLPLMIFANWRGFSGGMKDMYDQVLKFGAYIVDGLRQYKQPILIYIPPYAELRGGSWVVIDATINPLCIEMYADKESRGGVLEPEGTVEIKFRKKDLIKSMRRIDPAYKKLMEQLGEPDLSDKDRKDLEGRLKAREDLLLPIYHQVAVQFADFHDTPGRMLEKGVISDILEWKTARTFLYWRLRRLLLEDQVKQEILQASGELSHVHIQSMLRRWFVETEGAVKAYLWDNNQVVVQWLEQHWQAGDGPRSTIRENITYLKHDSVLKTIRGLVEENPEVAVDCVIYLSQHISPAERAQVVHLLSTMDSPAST
Chain of UniProt Q9NRZ7 (Q9NRZ7 whole entry, looked up): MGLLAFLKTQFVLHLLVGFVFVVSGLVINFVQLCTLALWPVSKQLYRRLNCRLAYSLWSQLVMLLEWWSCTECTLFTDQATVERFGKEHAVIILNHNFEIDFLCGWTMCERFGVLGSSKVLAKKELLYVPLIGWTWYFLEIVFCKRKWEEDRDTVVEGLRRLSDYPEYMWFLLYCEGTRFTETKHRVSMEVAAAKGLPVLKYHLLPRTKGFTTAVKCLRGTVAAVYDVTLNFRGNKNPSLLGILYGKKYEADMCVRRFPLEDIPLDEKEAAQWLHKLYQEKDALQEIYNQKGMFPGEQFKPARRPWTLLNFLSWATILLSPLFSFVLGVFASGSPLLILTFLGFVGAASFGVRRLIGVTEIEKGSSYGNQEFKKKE
Chain of UniProt Q9NP58 (Q9NP58 whole entry, looked up): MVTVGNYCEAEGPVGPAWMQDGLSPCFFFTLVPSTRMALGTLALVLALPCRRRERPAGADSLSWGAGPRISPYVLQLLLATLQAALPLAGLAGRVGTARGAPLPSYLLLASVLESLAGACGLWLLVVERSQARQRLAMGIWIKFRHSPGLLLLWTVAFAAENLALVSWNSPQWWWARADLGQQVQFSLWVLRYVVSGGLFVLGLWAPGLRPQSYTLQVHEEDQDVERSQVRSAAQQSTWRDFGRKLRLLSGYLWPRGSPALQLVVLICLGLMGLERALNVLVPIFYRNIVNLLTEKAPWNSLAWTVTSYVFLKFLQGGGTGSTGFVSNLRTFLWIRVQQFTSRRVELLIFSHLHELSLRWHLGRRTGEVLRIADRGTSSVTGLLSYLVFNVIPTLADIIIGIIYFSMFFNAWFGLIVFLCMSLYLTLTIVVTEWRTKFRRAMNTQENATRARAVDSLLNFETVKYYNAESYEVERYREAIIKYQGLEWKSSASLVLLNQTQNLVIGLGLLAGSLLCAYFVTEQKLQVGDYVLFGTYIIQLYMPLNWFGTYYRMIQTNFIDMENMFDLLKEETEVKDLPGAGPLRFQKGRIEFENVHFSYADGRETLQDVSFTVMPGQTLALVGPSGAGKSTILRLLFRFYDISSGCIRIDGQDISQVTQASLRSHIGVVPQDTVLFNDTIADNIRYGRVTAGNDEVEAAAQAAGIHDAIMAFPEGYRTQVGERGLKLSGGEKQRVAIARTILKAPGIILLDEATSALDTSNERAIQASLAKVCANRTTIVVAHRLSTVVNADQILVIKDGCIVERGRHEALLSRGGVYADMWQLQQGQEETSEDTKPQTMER
Chain of UniProt Q9P287 (Q9P287 whole entry, looked up): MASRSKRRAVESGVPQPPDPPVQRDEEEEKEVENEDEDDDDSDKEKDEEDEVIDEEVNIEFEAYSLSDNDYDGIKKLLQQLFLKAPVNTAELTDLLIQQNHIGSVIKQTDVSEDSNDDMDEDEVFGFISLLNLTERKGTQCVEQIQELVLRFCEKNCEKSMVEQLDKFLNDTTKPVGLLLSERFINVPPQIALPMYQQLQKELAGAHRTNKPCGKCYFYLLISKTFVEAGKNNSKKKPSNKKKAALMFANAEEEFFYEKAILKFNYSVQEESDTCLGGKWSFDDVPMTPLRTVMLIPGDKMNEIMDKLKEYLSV

| Target | log2 fold change [1] | log2 fold change [2] | log2 fold change [3] | log2 fold change [4] | log2 fold change [5] | log2 fold change [6] | log2 fold change [7] | log2 fold change [8] | log2 fold change [9] | log2 fold change [10] | log2 fold change [11] | log2 fold change [12] | log2 fold change [13] | log2 fold change [14] | log2 fold change [15] | log2 fold change [16] | log2 fold change [17] | log2 fold change [18] | log2 fold change [19] | log2 fold change [20] |
| --- | --- | --- | --- | --- | --- | --- | --- | --- | --- | --- | --- | --- | --- | --- | --- | --- | --- | --- | --- | --- |
| ATP6V1H (UniProt Q9UI12) | -0.055 | 0.015 | 0.034 | 0.035 | -0.008 | 0.045 | -0.131 | 0.024 | -0.051 | -0.097 | -0.011 | -0.033 | -0.065 | 0.007 | -0.014 | -0.241 (active) | 0.043 | -0.002 | -0.006 | 0.028 |
| BCLAF1 (UniProt Q9NYF8) | 0.036 | 0.075 | -0.046 | 0.082 | -0.304 | -0.018 | 0.143 | -0.063 | -0.089 | -0.15 | -0.265 | 0.016 | -0.503 (active) | 0.124 | 0.094 | -0.353 | -0.027 | -0.039 | 0.021 | -0.076 |
| ACSL3 (UniProt O95573) | -0.005 | 0.055 | 0.092 | 0.351 (active) | 0.078 | 0.031 | 0.06 | 0.069 | -0.005 | 0.039 | 0 | -0.001 | -0.035 | -0.009 | -0.086 | -0.025 | -0.009 | -0.004 | 0.023 | 0.035 |
| AGPAT3 isoform 3 (UniProt Q9NRZ7) | 0.009 | -0.008 | 0.028 | -0.009 | 0.028 | 0.12 | 0.04 | 0.006 | 0 | 0.067 | 0.012 | 0 | -0.024 | -0.02 | -0.001 | -0.071 | -0.001 | 0.034 | -0.011 | 0.03 |
| AK6 (UniProt Q9Y3D8) | 0.105 | 0.108 | 0.007 | -0.157 | 0.194 | 0.025 | 0.046 | -0.027 | -0.041 | -0.085 | -0.051 | -0.014 | -0.132 | 0.067 | -0.175 | -0.309 | 0.039 | 0.078 | 0.061 | 0.138 |
| ACACB (UniProt O00763) | 0.048 | -0.094 | -0.212 | -0.108 | 0.07 | -0.123 | 0.132 | -0.028 | -0.059 | -0.143 | -0.23 | 0.02 | 0.108 | 0.216 | 0 | -0.515 (active) | 0.066 | 0.315 | 0.11 | 0.027 |
| BRIP1 (UniProt Q9BX63) | -0.009 | 0.076 | -0.153 | 0.018 | 0.075 | -0.082 | -0.048 | 0.023 | -0.064 | -0.045 | 0.017 | 0.12 | -0.073 | 0.006 | 0.039 | -0.036 | -0.064 | 0.084 | -0.01 | 0.333 (active) |
| ABCB6 (UniProt Q9NP58) | 0.017 | 0.045 | 0.029 | 0.037 | -0.003 | 0.069 | 0.087 | -0.056 | -0.057 | 0.023 | -0.018 | 0.003 | 0.021 | 0.051 | -0.073 | -0.489 (active) | -0.007 | 0.037 | -0.058 | 0.065 |
| BCCIP isoform 2 (UniProt Q9P287) | -0.1 | 0.023 | 0.027 | 0.026 | -0.025 | 0.003 | 0.012 | -0.007 | -0.002 | 0.066 | 0.013 | -0.025 | 0.008 | -0.048 | 0.012 | 0.008 | -0.012 | 0.029 | -0.012 | 0.077 |
| BID isoform 2 (UniProt P55957) | 0.026 | 0.006 | 0.014 | 0.052 | -0.04 | 0.012 | -0.03 | 0.028 | -0.05 | 0.034 | 0.052 | 0.008 | -0.039 | -0.038 | -0.053 | 0.105 | 0.012 | -0.018 | -0.047 | 0.074 |
| ATP23 (UniProt Q9Y6H3) | 0.021 | -0.079 | -0.017 | 0.033 | 0.051 | 0.027 | 0.009 | 0.033 | 0.007 | -0.014 | 0.091 | -0.009 | -0.004 | -0.043 | 0.02 | -0.136 | 0.025 | -0.014 | 0.011 | -0.01 |
| ABCA4 (UniProt P78363) | 0.191 | -0.367 | 0.107 | -0.151 | 0.062 | -0.073 | 0.042 | 0.044 | 0.033 | 0.145 | 0.128 | 0.078 | -0.014 | 0.215 | -0.047 | 0.127 | 0.481 | -0.06 | -0.05 | 0.082 |
| AHCYL1 (UniProt O43865) | 0.083 | -0.032 | -0.008 | -0.042 | 0.001 | 0.086 | 0.09 | 0.118 | 0.077 | 0.104 | 0.035 | 0.062 | 0.337 (active) | 0.008 | -0.016 | 0.014 | 0.001 | -0.048 | -0.033 | -0.004 |
| ARF4 (UniProt P18085) | -0.029 | 0.033 | 0.093 | -0.007 | 0.006 | -0.016 | 0.093 | 0.039 | -0.015 | -0.021 | 0.072 | 0.003 | -0.027 | -0.019 | -0.103 | 0.117 | -0.032 | -0.042 | -0.071 | 0.128 |
| ATAD3B (UniProt Q5T9A4) | -0.027 | -0.018 | -0.128 | -0.006 | -0.005 | -0.002 | -0.06 | 0.066 | 0.01 | -0.091 | -0.05 | 0.045 | -0.01 | 0.122 | -0.011 | -0.472 (active) | 0.066 | 0.276 | 0.077 | 0.024 |
| ASNS (UniProt P08243) | 0.006 | 0.004 | 0.053 | -0.015 | 0.012 | -0.011 | 0.034 | -0.008 | 0.002 | 0.02 | 0.046 | 0.015 | 0.006 | -0.033 | -0.029 | 0.017 | -0.003 | -0.034 | -0.007 | -0.007 |
